# Source: PubChem BioAssay (NCATS)
# Records with an inconclusive call do not appear. Activity calls are given as the source filed them. Calls follow the shape of the dose curve; as a rule, active = well fitted curve in the direction sought with a large enough effect; inconclusive = small, poorly fitted or top-dose-only effect, or another doubt; inactive = no such curve, though single readings can be large; an effect the other way counts as inactive or inconclusive.
# What was measured:
# [1] = qHTS of pediatric cancer cell lines to identify multiple opportunities for drug repurposing: Confirmatory screen for control Hh wild type fibroblast cells (AID 1347121); also: nearly all actives have a fitted effect of over 70% in size
# How it was run: (§1)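 Cells (500-1,000/well) in growth media were settled 5 h at 37 degrees C, then given compounds for 48 h. Viability was read as CellTiter-Glo luminescence. Primary runs used MIPE at 11 points (0.78 nM-46 µM) and NPC at 8 points (0.59 nM-46 µM); follow-ups used 11 points.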
# [2] = qHTS of pediatric cancer cell lines to identify multiple opportunities for drug repurposing: Confirmatory screen for U-2 OS cells (AID 1347122); also: nearly all actives have a fitted effect of over 65% in size
# How it was run: as §1
# [3] = qHTS of pediatric cancer cell lines to identify multiple opportunities for drug repurposing: Confirmatory screen for Rh41 cells (AID 1347123);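 also: 48 h compound exposure; nearly all actives have a fitted effect of over 60% in size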
# How it was run: as §1
# [4] = qHTS of pediatric cancer cell lines to identify multiple opportunities for drug repurposing: Confirmatory screen for Rh30 cells (AID 1347126); also: nearly all actives have a fitted effect of over 55% in size
# How it was run: as §1
# [5] = qHTS of pediatric cancer cell lines to identify multiple opportunities for drug repurposing: Confirmatory screen for Saos-2 cells (AID 1347127); also: nearly all actives have a fitted effect of over 60% in size
# How it was run: as §1
# [6] = qHTS of pediatric cancer cell lines to identify multiple opportunities for drug repurposing: Confirmatory screen for BT-37 cells (AID 1347117);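 also: viability measured after 48 h of compound exposure; nearly all actives have a fitted effect of over 55% in size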
# How it was run: as §1
# [7] = qHTS of pediatric cancer cell lines to identify multiple opportunities for drug repurposing: Confirmatory screen for RD cells (AID 1347124);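 also: cells exposed to compound for 48 h before viability readout; nearly all actives have a fitted effect of over 65% in size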
# How it was run: as §1
# [8] = qHTS of pediatric cancer cell lines to identify multiple opportunities for drug repurposing: Confirmatory screen for Rh18 cells (AID 1347125); also: nearly all actives have a fitted effect of over 55% in size
# How it was run: as §1
# [9] = qHTS of pediatric cancer cell lines to identify multiple opportunities for drug repurposing: Confirmatory screen for MG 63 (6-TG R) cells (AID 1347119); also: nearly all actives have a fitted effect of over 55% in size
# How it was run: as §1
# [10] = qHTS of pediatric cancer cell lines to identify multiple opportunities for drug repurposing: Confirmatory screen for TC32 cells (AID 1347118);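 also: cells exposed to compound for 48 h before the read; nearly all actives have a fitted effect of over 65% in size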
# How it was run: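 qHTS, TC32, 48 h drug treatment, CellTiter-Glo luminescence as a proxy for metabolically active cells; primary top concentration 46 µM (MIPE 11-pt, NPC 8-pt); confirmatory 11-pt.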
# Potency is read from the fitted curve at half-maximal effect.
Structure (SMILES),Potency [1],Potency [2],Potency [3],Potency [4],Potency [5],Potency [6],Potency [7],Potency [8],Potency [9],Potency [10]
CCc1c2c(nc3ccc(O)cc13)-c1cc3c(c(=O)n1C2)COC(=O)[C@]3(O)CC,inactive,3.69 µM (active),0.261 µM (active),1.47 µM (active),inactive,–,–,–,–,–
CN1CC[C@@H](c2c(O)cc(O)c3c(=O)cc(-c4ccccc4Cl)oc23)[C@@H](O)C1,inactive,0.329 µM (active),0.369 µM (active),0.369 µM (active),0.522 µM (active),0.414 µM (active),0.737 µM (active),1.17 µM (active),–,–
CC(C)(C)NC(=O)[C@H]1CN(Cc2cccnc2)CCN1C[C@@H](O)C[C@@H](Cc1ccccc1)C(=O)N[C@H]1c2ccccc2C[C@H]1O,inactive,23.3 µM (active),–,18.5 µM (active),–,–,inactive,–,23.3 µM (active),–
C=CC(=O)N1CCC[C@@H](n2nc(-c3ccc(Oc4ccccc4)cc3)c3c(N)ncnc32)C1,inactive,–,14.7 µM (active),10.4 µM (active),–,–,inactive,–,–,7.37 µM (active)
CC(NCc1ccc2c(c1)nc(NC(=O)c1ccc(-c3cn[nH]c3)s1)n2CC(C)(C)O)C(C)(C)C (stereo not given),7.37 µM (active),0.928 µM (active),–,0.657 µM (active),0.928 µM (active),–,0.928 µM (active),2.61 µM (active),1.31 µM (active),–
Cc1cn2c(-c3cn[nH]c3)cnc2c(Nc2ccc(C(=O)N3CCNCC3)cc2F)n1,inactive,inactive,5.85 µM (active),16.5 µM (active),–,10.4 µM (active),inactive,–,–,–
CN(c1ncccc1CNc1nc(Nc2ccc3c(c2)CC(=O)N3)ncc1C(F)(F)F)S(C)(=O)=O,inactive,7.37 µM (active),3.69 µM (active),–,8.27 µM (active),7.37 µM (active),–,–,–,–
Cc1cn(-c2cc(NC(=O)c3ccc(C)c(Nc4nccc(-c5cccnc5)n4)c3)cc(C(F)(F)F)c2)cn1,inactive,–,–,20.8 µM (active),–,16.5 µM (active),–,–,–,–
Cc1cc(N2CCOCC2)cc2[nH]c(-c3c(NC[C@@H](O)c4cccc(Cl)c4)cc[nH]c3=O)nc12,–,7.37 µM (active),0.657 µM (active),0.293 µM (active),3.69 µM (active),–,–,3.29 µM (active),0.329 µM (active),0.465 µM (active)
CN(C)CC(C)(C)CNc1nn2c(-c3ccccc3)nnc2cc1C1CCC1,inactive,–,–,–,inactive,–,inactive,inactive,inactive,18.5 µM (active)
COc1cc2nccc(Oc3ccc(NC(=O)C4(C(=O)Nc5ccc(F)cc5)CC4)cc3)c2cc1OC,inactive,23.3 µM (active),26.1 µM (active),–,18.5 µM (active),–,inactive,–,–,18.5 µM (active)
CN[C@H]1CCc2cc(OC)c(OC)c(OC)c2-c2ccc(OC)c(=O)cc21,inactive,0.208 µM (active),–,inactive,–,–,0.104 µM (active),inactive,–,–
CC(C)(C)c1cc(C(C)(C)C)c(NC(=O)c2c[nH]c3ccccc3c2=O)cc1O,–,–,–,inactive,16.5 µM (active),–,29.3 µM (active),–,20.8 µM (active),–
Cc1c(Cn2c(C)nc3c(C(=O)O)cc(N4CCOCC4)cc32)cccc1C(F)(F)F,inactive,23.3 µM (active),inactive,inactive,inactive,–,inactive,inactive,inactive,–
